Source: PubChem BioAssay (EPA / NIEHS)
Inconclusive results are not listed. Calls of active or inactive are those of the source. Rule for the calls, unless noted: active = hit-call score of the fitted dose curve at least 0.9, where 1 is the maximum; inconclusive = response in the unintended direction; inactive = score below 0.9.

Assays:
[1] = ATG_TAL_CIS: Attagene CIS-FACTORIAL HepG2 Assay for human TAL Basal Promoter (AID 2282966; active = hit-call score of the fitted dose curve at least 0.9, where 1 is the maximum; inactive = score below 0.9;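 note: background control endpoint measuring basal TAL promoter reporter mRNA not a specific factor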); settings: HepG2 Attagene cis-factorial TAL promoter reporter; actives raise or lower the signal
Procedure, shortened: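 Readout: reporter mRNA, fluorescence by CE. System: HepG2, transient multi-reporter transfection, endogenous TF activity. Exposure: 24 h. Analysis: bidirectional, DMSO-normalized; background control.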

[2] = ATG_TGFb_CIS: Attagene CIS-FACTORIAL HepG2 Assay for human Transforming Growth Factor (TGF) (AID 2282967; active = hit-call score of the fitted dose curve at least 0.9, where 1 is the maximum; inactive = score below 0.9); settings: HepG2 Attagene CIS TGFb reporter, mRNA transcription; actives raise or lower the signal
Procedure, shortened: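 Multiplexed cis-reporter HepG2 system, 24 h treatment; mRNA induction read by fluorescence after RT-PCR and CE; DMSO negative control, bidirectional curve fitting.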

[3] = ATG_VDRE_CIS: Attagene CIS-FACTORIAL HepG2 Assay for human Vitamin D Receptor Element (VDRE) (AID 2282968; active = hit-call score of the fitted dose curve at least 0.9, where 1 is the maximum; inactive = score below 0.9); settings: HepG2 VDRE cis-reporter transcription, actives raise or lower the signal
Procedure, shortened: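 Cell-based multiplexed reporter format in human liver HepG2 cells, 24 h post-dose. Fluorescence from capillary electrophoresis of reporter cDNA gives the signal, with DMSO as negative control and baseline.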

[4] = target: Nuclear receptor subfamily 1 group I member 3 (Homo sapiens) (UniProt Q14994); assay: ATG_CAR_TRANS: Attagene TRANS-FACTORIAL HepG2 Assay for human Constitutive Androstane Receptor (CAR) (AID 2282969); settings: HepG2 Attagene TRANS-FACTORIAL CAR reporter;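 note: activators raise reporter mRNA above DMSO so AC50 marks induction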
Procedure, shortened: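 HepG2 cells transiently transfected with GAL4-UAS reporter units; TRANS format reads activity of exogenous chimeric NR-Gal4 protein. After 24 h dosing, reporter mRNA quantified by RT-PCR, 6-FAM labelling and capillary electrophoresis; gain of signal fitted against DMSO.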

[5] = target: Estrogen receptor (Homo sapiens) (UniProt P03372); assay: ATG_ERa_TRANS: Attagene TRANS-FACTORIAL HepG2 Assay for human Estrogen Receptor alpha (ERa) (AID 2282970); settings: HepG2 Attagene TRANS ERa GAL4 reporter, mRNA
Procedure, shortened: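 Transactivation via ERa-Gal4 chimera in HepG2; 24 hour incubation; reporter mRNA detected by fluorescence RT-PCR and capillary electrophoresis.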

[6] = target: Steroid hormone receptor ERR1 (Homo sapiens) (UniProt P11474); assay: ATG_ERRa_TRANS: Attagene TRANS-FACTORIAL HepG2 Assay for human Estrogen-Related Receptor alpha (ERRa) (AID 2282971); settings: HepG2 Attagene TRANS reporter, ERRa transactivation
Procedure, shortened: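 HepG2 cells were transiently transfected with multiple GAL4-UAS reporter units, then dosed with compound for 24 h. Total RNA was reverse-transcribed, reporter cDNA PCR-amplified and fluorescently labelled, and fragments resolved by capillary electrophoresis; induction was compared with DMSO.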

[7] = target: X-box-binding protein 1 (Homo sapiens) (UniProt P17861); assay: ATG_Xbp1_CIS: Attagene CIS-FACTORIAL HepG2 Assay for human X-box Binding Protein 1 (XBP1) (AID 2282972; active = hit-call score of the fitted dose curve at least 0.9, where 1 is the maximum; inactive = score below 0.9); settings: HepG2 XBP1 cis-element reporter, Attagene multiplex; actives raise or lower the signal
Procedure, shortened: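 HepG2 cells transiently transfected with cis-regulated multiple reporter transcription units; endogenous transcription factor activity measured 24 hours after chemical dosing. Reporter mRNA quantified by RT-PCR, 6-FAM primer extension, HpaI digestion and capillary electrophoresis; bidirectional fitting versus DMSO.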

[8] = ATG_M_19_TRANS: Attagene TRANS-FACTORIAL HepG2 Assay for M19 Transcription Factor (Internal Marker) (AID 2282974); settings: HepG2 Attagene TRANS-FACTORIAL M19 internal marker reporter
Procedure, shortened: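 HepG2 transiently transfected with GAL4-UAS multiplex reporter constructs, exposed 24 h; reporter RNA quantified by RT-PCR, 6-FAM labeling, HpaI digestion and capillary electrophoresis; internal background marker fitted upward versus DMSO.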

[9] = target: Glucocorticoid receptor (Homo sapiens) (UniProt P04150); assay: ATG_GR_TRANS: Attagene TRANS-FACTORIAL HepG2 Assay for human Glucocorticoid Receptor (GR) (AID 2282978); settings: HepG2 Attagene TRANS GR reporter, mRNA transcription;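 note: activators score as hits since higher reporter transcript over DMSO is fitted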
Procedure, shortened: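 HepG2 cells transiently transfected with GAL4-UAS reporter units and exogenous GR-Gal4 chimera, dosed 24 h. Reporter mRNA by RT-PCR, FAM labeling, HpaI digest and capillary electrophoresis; gain-of-signal fit versus DMSO.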

[10] = target: Oxysterols receptor LXR-alpha (Homo sapiens) (UniProt Q13133); assay: ATG_LXRa_TRANS: Attagene TRANS-FACTORIAL HepG2 Assay for human Liver X Receptor alpha (LXRa) (AID 2282980); settings: HepG2 Attagene TRANS reporter, LXRa transactivation
Procedure, shortened: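 Transient HepG2 transfectants, 24 h dosing, RT-PCR/CE mRNA reporter quantitation; gain-of-signal vs DMSO.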

[11] = target: Oxysterols receptor LXR-beta (Homo sapiens) (UniProt P55055); assay: ATG_LXRb_TRANS: Attagene TRANS-FACTORIAL HepG2 Assay for human Liver X Receptor beta (LXRb) (AID 2282981); settings: HepG2 Attagene TRANS GAL4-LXRb reporter, mRNA
Procedure, shortened: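 Gain-of-signal mRNA reporter endpoint, DMSO as negative control. Transiently transfected HepG2 cells carrying the NR-Gal4 chimera and GAL4-UAS reporter units were treated 24 h; transcripts quantified by RT-PCR and capillary electrophoresis fluorescence.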

[12] = ATG_M_32_TRANS: Attagene TRANS-FACTORIAL HepG2 Assay for M32 Transcription Factor (Internal Marker) (AID 2282984); settings: HepG2 Attagene TRANS M32 internal marker reporter;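 note: transcript level of a background control reporter unit measured by RT-PCR and capillary electrophoresis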
Procedure, shortened: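 Capillary electrophoresis of 6-FAM-labelled reporter fragments gives the signal; data fitted for gain over DMSO negative control. Source: HepG2 cells bearing transient multiple reporter transcription units, 24 h exposure.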

[13] = target: Nuclear receptor subfamily 4 group A member 2 (Homo sapiens) (UniProt P43354); assay: ATG_NURR1_TRANS: Attagene TRANS-FACTORIAL HepG2 Assay for human Nuclear Receptor Related Protein 1 (NURR1) (AID 2282985); settings: HepG2 Attagene TRANS reporter, mRNA readout
Procedure, shortened: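 HepG2 / transient MRTU transfection / 24 h compound exposure / RT-PCR + CE fluorescence of reporter mRNA / gain-of-signal vs DMSO.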

[14] = ATG_M_06_TRANS: Attagene TRANS-FACTORIAL HepG2 Assay for M06 Transcription Factor (Internal Marker) (AID 2282983); settings: HepG2 Attagene TRANS M06 internal marker reporter
Procedure, shortened: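 Measured by capillary electrophoresis of fluorescently labelled RT-PCR products, this endpoint reflects reporter mRNA in HepG2 cells harbouring exogenous NR-GAL4 reporter constructs after 24 h exposure, with DMSO as baseline.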

[15] = target: Nuclear respiratory factor 1 (Homo sapiens) (UniProt Q16656); assay: ATG_NRF1_CIS: Attagene CIS-FACTORIAL HepG2 Assay for human Nuclear Respiratory Factor 1 (NRF1) Orphan Gene (AID 2282987; active = hit-call score of the fitted dose curve at least 0.9, where 1 is the maximum; inactive = score below 0.9); settings: HepG2 NRF1 cis-element reporter, Attagene multiplex; actives raise or lower the signal
Procedure, shortened: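 HepG2 cells transiently transfected with multiple cis-regulated reporter units, exposed 24 h. Reporter mRNAs measured by RT-PCR, fluorescent labelling, HpaI digestion and capillary electrophoresis; bidirectional fitting against DMSO.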

[16] = ATG_GAL4_TRANS: Attagene TRANS-FACTORIAL HepG2 Assay for GAL4 (Internal Marker) (AID 2282976); settings: HepG2 Attagene TRANS GAL4 internal marker reporter
Procedure, shortened: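 Fluorescence from capillary electrophoresis of labelled RT-PCR products quantifies reporter mRNA induction after 24 h dosing of HepG2 cells carrying transfected GAL4-UAS reporter transcription units. Vehicle DMSO serves as baseline.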

[17] = target: Estrogen-related receptor gamma (Homo sapiens) (UniProt P62508); assay: ATG_ERRg_TRANS: Attagene TRANS-FACTORIAL HepG2 Assay for human Estrogen-Related Receptor gamma (ERRg) (AID 2282977); settings: HepG2 Attagene TRANS reporter, ERRg transactivation;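 note: hits increase reporter signal over DMSO so potencies reflect activators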
Procedure, shortened: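 HepG2 cells transiently transfected with multiplexed GAL4-UAS reporter units and chimeric NR-Gal4 constructs were exposed to test chemicals for 24 h. Reporter mRNA was measured by RT-PCR, 6-FAM primer extension, HpaI digestion and capillary electrophoresis; gain-of-signal versus DMSO.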

[18] = target: Transcriptional activator Myb (Homo sapiens) (UniProt P10242); assay: ATG_Myb_CIS: Attagene CIS-FACTORIAL HepG2 Assay for human Myeloblastosis (Myb) Proto-Oncogene Transcription Factor (AID 2282986; active = hit-call score of the fitted dose curve at least 0.9, where 1 is the maximum; inactive = score below 0.9); settings: HepG2 Attagene CIS-FACTORIAL Myb reporter transcription; actives raise or lower the signal
Procedure, shortened: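 Transiently transfected HepG2 cells carrying a multiplexed cis-promoter reporter set report endogenous Myb activity after 24 h compound exposure. Reporter mRNA is read by RT-PCR with capillary electrophoresis of fluorescent products, fitted bidirectionally against DMSO.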

[19] = target: Bile acid receptor (Homo sapiens) (UniProt Q96RI1); assay: ATG_FXR_TRANS: Attagene TRANS-FACTORIAL HepG2 Assay for Farnesoid X Receptor (FXR) (AID 2282979); settings: HepG2 Attagene TRANS FXR-GAL4 reporter transcription;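 note: hits raise reporter mRNA above DMSO so AC50 marks FXR activation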
Procedure, shortened: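 Chimeric FXR-GAL4 activity in transiently transfected human HepG2 liver cells is scored as induction of reporter mRNA after 24 h of dosing. Detection uses RT-PCR with fluorescent labelling and capillary electrophoresis, with DMSO serving as baseline.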

[20] = target: Hepatocyte nuclear factor 4-alpha (Homo sapiens) (UniProt P41235); assay: ATG_HNF4a_TRANS: Attagene TRANS-FACTORIAL HepG2 Assay for human Hepatocyte Nuclear Factor 4 alpha (HNF4a) (AID 2282982); settings: HepG2 HNF4a transactivation reporter, mRNA readout
Procedure, shortened: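 Gain-of-signal mRNA induction, relative to DMSO vehicle, was read after 24 h compound treatment of HepG2 cells bearing transfected GAL4-UAS reporters. Detection used RT-PCR, 6-FAM primer extension and capillary electrophoresis.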

Sequence of Nuclear receptor subfamily 1 group I member 3 (Homo sapiens) (Q14994 whole entry, looked up, the tested form may be a part): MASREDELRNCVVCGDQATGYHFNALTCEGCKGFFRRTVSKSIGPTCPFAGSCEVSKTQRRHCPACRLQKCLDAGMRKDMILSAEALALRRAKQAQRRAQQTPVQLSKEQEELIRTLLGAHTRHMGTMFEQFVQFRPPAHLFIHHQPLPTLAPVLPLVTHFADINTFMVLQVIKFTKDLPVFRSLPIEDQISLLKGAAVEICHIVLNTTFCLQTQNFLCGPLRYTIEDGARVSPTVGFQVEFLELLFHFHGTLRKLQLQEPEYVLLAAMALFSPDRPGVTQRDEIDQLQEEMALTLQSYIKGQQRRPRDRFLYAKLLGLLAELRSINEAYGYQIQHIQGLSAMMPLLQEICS
Sequence of Nuclear receptor subfamily 4 group A member 2 (Homo sapiens) (P43354 whole entry, looked up): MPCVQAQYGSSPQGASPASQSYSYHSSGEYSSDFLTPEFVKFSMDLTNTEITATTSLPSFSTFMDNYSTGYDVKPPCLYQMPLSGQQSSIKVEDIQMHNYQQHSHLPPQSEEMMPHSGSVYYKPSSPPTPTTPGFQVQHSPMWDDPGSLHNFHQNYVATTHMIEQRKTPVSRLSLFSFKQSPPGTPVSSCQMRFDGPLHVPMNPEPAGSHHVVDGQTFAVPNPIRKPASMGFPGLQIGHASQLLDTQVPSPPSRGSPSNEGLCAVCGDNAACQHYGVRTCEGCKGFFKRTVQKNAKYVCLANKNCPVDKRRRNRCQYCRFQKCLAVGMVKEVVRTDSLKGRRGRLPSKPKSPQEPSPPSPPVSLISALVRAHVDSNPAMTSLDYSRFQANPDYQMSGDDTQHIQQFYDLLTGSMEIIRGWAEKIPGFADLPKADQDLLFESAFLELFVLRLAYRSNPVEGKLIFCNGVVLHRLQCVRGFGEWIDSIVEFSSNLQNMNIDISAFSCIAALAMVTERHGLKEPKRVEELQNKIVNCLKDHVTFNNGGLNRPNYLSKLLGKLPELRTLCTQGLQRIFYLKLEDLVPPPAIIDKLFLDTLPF
Sequence of Estrogen receptor (Homo sapiens) (P03372 whole entry, looked up, the tested form may be a part): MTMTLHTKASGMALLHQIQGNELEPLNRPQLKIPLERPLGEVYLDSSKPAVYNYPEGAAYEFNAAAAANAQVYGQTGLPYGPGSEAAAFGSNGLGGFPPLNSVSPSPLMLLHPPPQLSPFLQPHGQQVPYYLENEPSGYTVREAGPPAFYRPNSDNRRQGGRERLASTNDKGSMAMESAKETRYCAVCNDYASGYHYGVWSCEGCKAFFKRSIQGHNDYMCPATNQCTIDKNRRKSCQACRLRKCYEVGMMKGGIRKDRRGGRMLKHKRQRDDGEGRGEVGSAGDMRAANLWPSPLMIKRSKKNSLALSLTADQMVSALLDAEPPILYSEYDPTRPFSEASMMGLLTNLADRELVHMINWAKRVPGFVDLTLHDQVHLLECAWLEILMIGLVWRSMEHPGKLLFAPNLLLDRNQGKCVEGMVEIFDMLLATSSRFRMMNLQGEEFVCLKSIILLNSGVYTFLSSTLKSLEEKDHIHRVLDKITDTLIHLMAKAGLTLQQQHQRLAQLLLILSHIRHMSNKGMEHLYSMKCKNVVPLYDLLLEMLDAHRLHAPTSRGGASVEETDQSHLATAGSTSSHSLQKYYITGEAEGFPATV
Sequence of Glucocorticoid receptor (Homo sapiens) (P04150 whole entry, looked up, the tested form may be a part): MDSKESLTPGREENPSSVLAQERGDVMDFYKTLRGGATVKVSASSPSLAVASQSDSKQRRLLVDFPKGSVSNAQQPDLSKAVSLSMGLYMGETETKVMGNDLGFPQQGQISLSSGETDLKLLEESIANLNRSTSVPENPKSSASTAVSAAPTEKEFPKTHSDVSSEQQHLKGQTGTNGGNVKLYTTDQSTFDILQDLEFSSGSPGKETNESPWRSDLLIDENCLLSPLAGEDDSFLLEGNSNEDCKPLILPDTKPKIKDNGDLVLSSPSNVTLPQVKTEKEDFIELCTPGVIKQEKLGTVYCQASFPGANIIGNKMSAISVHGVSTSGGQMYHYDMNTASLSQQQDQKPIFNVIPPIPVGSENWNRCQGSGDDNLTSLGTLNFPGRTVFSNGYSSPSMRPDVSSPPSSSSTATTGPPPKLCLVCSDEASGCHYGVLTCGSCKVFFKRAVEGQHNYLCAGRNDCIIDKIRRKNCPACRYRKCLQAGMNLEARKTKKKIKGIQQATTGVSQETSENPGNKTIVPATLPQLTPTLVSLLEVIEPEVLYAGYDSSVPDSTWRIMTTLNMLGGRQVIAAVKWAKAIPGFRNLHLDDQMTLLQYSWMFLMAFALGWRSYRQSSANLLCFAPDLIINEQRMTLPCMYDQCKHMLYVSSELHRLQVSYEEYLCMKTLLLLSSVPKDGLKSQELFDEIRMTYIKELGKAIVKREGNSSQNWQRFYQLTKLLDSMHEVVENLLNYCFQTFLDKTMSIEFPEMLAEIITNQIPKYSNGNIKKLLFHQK
Sequence of Oxysterols receptor LXR-alpha (Homo sapiens) (Q13133 whole entry, looked up): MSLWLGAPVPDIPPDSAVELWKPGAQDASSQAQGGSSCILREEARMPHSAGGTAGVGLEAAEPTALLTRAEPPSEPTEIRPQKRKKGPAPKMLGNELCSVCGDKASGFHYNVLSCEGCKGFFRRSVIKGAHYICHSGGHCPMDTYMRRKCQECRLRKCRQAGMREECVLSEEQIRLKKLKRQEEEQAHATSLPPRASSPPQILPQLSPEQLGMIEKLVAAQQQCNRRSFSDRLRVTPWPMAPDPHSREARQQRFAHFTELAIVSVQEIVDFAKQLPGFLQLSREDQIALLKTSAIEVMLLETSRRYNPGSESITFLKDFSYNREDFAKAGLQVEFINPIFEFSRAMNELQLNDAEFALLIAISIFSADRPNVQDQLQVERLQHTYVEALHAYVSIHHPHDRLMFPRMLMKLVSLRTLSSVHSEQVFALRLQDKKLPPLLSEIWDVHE
Sequence of X-box-binding protein 1 (Homo sapiens) (P17861 whole entry, looked up): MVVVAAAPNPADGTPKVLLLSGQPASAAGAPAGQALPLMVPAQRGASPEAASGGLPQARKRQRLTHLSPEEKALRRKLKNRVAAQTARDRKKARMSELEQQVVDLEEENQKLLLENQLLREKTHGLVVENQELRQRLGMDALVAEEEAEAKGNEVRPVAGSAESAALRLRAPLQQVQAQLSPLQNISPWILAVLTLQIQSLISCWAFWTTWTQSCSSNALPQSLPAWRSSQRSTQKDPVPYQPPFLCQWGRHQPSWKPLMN
Sequence of Transcriptional activator Myb (Homo sapiens) (P10242 whole entry, looked up): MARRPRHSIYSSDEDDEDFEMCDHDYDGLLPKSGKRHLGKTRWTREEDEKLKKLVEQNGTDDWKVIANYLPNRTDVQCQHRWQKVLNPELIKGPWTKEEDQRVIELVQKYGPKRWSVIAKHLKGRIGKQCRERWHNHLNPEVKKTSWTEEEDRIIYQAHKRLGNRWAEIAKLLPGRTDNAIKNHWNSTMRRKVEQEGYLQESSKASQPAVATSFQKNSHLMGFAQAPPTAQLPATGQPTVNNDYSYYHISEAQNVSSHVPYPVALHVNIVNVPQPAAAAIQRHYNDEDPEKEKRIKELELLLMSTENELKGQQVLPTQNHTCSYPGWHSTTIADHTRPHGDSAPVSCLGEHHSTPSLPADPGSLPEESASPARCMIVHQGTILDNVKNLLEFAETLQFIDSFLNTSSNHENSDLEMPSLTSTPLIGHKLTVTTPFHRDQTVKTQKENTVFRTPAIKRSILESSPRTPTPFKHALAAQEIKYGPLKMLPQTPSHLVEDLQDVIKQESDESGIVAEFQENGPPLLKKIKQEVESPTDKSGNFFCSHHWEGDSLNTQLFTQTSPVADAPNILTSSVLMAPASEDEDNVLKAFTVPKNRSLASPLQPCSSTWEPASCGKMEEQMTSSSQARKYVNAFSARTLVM
Sequence of Bile acid receptor (Homo sapiens) (Q96RI1 whole entry, looked up, the tested form may be a part): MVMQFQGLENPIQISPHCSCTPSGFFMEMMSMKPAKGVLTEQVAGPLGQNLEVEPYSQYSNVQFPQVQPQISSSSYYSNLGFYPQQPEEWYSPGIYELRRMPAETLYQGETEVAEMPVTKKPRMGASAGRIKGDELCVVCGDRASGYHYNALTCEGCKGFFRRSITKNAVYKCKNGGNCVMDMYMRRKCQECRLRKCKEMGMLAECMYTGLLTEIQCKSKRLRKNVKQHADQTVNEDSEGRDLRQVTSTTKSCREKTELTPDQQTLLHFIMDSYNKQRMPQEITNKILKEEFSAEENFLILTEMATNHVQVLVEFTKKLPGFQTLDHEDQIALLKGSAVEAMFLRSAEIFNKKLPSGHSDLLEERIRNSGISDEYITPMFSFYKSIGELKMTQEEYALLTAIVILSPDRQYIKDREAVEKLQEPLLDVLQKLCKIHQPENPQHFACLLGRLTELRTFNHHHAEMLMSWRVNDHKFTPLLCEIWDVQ
Sequence of Estrogen-related receptor gamma (Homo sapiens) (P62508 whole entry, looked up, the tested form may be a part): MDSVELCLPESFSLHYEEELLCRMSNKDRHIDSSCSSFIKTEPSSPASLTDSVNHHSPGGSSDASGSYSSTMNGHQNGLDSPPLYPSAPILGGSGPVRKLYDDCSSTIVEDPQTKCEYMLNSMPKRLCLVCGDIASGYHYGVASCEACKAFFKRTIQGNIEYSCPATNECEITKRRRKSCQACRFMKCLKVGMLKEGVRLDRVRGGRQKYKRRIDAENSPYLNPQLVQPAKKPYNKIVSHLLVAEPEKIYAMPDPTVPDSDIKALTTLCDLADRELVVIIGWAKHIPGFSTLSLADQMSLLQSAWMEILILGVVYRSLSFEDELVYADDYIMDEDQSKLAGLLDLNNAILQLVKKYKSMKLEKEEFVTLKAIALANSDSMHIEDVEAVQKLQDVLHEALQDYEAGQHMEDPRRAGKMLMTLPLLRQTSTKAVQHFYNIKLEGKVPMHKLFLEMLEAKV

CCCCC/C=C\CCC=O
outcome [1]: inactive
outcome [2]: inactive
outcome [3]: inactive
outcome [4]: inactive
outcome [5]: inactive
outcome [6]: inactive
outcome [7]: inactive
outcome [8]: inactive
outcome [9]: inactive
outcome [10]: inactive
outcome [11]: inactive
outcome [12]: inactive
outcome [13]: inactive

CC(C)(C)C(=O)CCc1ccc(Cl)cc1
outcome [1]: inactive
outcome [2]: inactive
AC50 [3]: 41.2 µM (active)
outcome [4]: inactive
AC50 [5]: 17.7 µM (active)
outcome [6]: inactive
outcome [7]: inactive
outcome [11]: inactive
outcome [14]: inactive
outcome [12]: inactive
outcome [15]: inactive

C1=Cc2ccccc2C1
outcome [1]: inactive
outcome [2]: inactive
outcome [3]: inactive
outcome [4]: inactive
AC50 [5]: 65.8 µM (active)
outcome [7]: inactive
outcome [16]: inactive
outcome [17]: inactive
outcome [10]: inactive
outcome [11]: inactive
outcome [14]: inactive
outcome [18]: inactive
outcome [15]: inactive

C(=CC=Nc1ccccc1)C=CNc1ccccc1
outcome [1]: inactive
outcome [2]: inactive
outcome [3]: inactive
outcome [4]: inactive
outcome [5]: inactive
outcome [7]: inactive
outcome [8]: inactive
outcome [16]: inactive
outcome [19]: inactive
outcome [10]: inactive
outcome [11]: inactive
outcome [14]: inactive
outcome [12]: inactive
outcome [13]: inactive
outcome [18]: inactive
outcome [15]: inactive

[Cl][In]([Cl])[Cl]
outcome [1]: inactive
outcome [2]: inactive
outcome [3]: inactive
outcome [4]: inactive
outcome [5]: inactive
outcome [6]: inactive
outcome [7]: inactive
outcome [17]: inactive
outcome [10]: inactive
outcome [14]: inactive
outcome [13]: inactive
outcome [18]: inactive
outcome [15]: inactive

O=C1c2cccc(O)c2C(=O)c2c(O)cc(CO)cc21
outcome [1]: inactive
outcome [2]: inactive
outcome [3]: inactive
outcome [4]: inactive
AC50 [5]: 5.81 µM (active)
outcome [6]: inactive
outcome [7]: inactive
outcome [8]: inactive
outcome [17]: inactive
outcome [9]: inactive
outcome [19]: inactive
outcome [10]: inactive
outcome [18]: inactive
outcome [15]: inactive

N#[N+]c1ccc2c(S(=O)(=O)[O-])cccc2c1O
outcome [1]: inactive
outcome [2]: inactive
outcome [3]: inactive
outcome [4]: inactive
outcome [5]: inactive
outcome [6]: inactive
outcome [7]: inactive
outcome [8]: inactive
outcome [16]: inactive
outcome [17]: inactive
outcome [11]: inactive
outcome [20]: inactive
outcome [12]: inactive
outcome [13]: inactive
outcome [15]: inactive

C=CCCCCCCCCC(=O)OCCCC
outcome [1]: inactive
outcome [2]: inactive
outcome [3]: inactive
outcome [4]: inactive
outcome [5]: inactive
outcome [7]: inactive
outcome [8]: inactive
outcome [19]: inactive
outcome [11]: inactive
outcome [12]: inactive
outcome [18]: inactive
outcome [15]: inactive

CCCCCCCOC(=O)CCC
outcome [1]: inactive
outcome [2]: inactive
outcome [3]: inactive
outcome [4]: inactive
outcome [5]: inactive
outcome [6]: inactive
outcome [7]: inactive
outcome [16]: inactive
outcome [9]: inactive
outcome [10]: inactive
outcome [11]: inactive
outcome [14]: inactive
outcome [13]: inactive
outcome [18]: inactive
outcome [15]: inactive

O=C1CCCN1CCO
outcome [1]: inactive
outcome [2]: inactive
outcome [3]: inactive
outcome [4]: inactive
outcome [5]: inactive
outcome [7]: inactive
outcome [8]: inactive
outcome [9]: inactive
outcome [10]: inactive
outcome [13]: inactive
outcome [18]: inactive
outcome [15]: inactive
